# Assay outcomes from PubChem BioAssay.
# A selection: hits, their analogues and other compounds. The true share with any hit is near 3.8%.
# PAFAH1B2 FP inh: PAFAH1B2 enzyme inhibitors, primary screen, biochemical, fluorescence polarization, human. Platelet-activating factor acetylhydrolase IB subunit alpha2 (Homo sapiens), P68402. recombinant PAFAH1B2, FP-rhodamine activity probe. inhibition, % at 3.39 µM. AID 492953, 2010. 340,000 tested, 1.2% active;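 active = inhibition above the mean of all tested compounds plus 3 SD, cut at about 24% in these data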;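 note: 0% = enzyme with DMSO and 100% = wells lacking PAFAH1B2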
# pPAFAH inh: pPAFAH enzyme inhibitors, primary screen, biochemical, fluorescence polarization, human; recombinant pPAFAH, FP-rhodamine probe fluorescence polarization; inhibition, % at 3.39 µM; 330,000 tested, 1.5% active; AID 463082, 2010;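 active = inhibition above the mean inhibition across the screen plus 3 SD, cut at about 25% in these data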;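 note: inhibitors block binding of the rhodamine activity-based probe so polarization drops; 0% = enzyme with DMSO and 100% = wells lacking pPAFAH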
# Target sequence (Q13093 whole entry, looked up): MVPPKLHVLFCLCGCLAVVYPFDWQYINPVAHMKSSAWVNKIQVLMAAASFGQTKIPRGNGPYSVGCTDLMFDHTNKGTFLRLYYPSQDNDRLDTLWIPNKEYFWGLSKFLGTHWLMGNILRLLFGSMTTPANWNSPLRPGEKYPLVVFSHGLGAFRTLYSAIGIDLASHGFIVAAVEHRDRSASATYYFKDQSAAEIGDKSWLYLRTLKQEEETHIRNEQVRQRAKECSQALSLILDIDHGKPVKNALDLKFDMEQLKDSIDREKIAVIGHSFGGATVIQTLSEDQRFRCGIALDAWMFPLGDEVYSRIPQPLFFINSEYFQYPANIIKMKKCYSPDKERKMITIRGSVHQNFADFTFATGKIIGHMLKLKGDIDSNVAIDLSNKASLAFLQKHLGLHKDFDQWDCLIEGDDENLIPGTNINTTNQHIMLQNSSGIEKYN
# M18AAP inhibitor: PfM18AAP inhibitors, malaria aminopeptidase, primary screen, biochemical, QFRET, recombinant enzyme; H-Glu-NHMec fluorogenic cleavage; M18 aspartyl aminopeptidase (Plasmodium falciparum 3D7); AID 1822, 2009; 290,000 tested, 1.2% active; inhibition, % at 7.35 µM;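 active = inhibition above the campaign mean inhibition over all tested compounds plus 3 SD, cut at about 28% in these data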;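 note: 0% = plate median of test compound wells and 100% = 2 mM ZnCl2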
# DSG3 Ab inh: inhibitors of pemphigus antibody binding to DSG3, primary screen, biochemical, bead-based, flow cytometry, scFv-GFP | Desmoglein-3 (Homo sapiens), P32926 | DSG3-coupled beads, scFv-anti-DSG3-GFP binding; hits give low values | binding (percent of control), % at 10 µM | 310,000 tested, 0.48% active | AID 588358, 2011;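 active = binding more than 3 SD below its plate's average and above zero; inconclusive = below that plate limit but binding exactly zero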;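 note: hits lower antibody fragment binding to DSG3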
# PAFAH1B3 FP inh: PAFAH1B3 enzyme inhibitors, primary screen, biochemical, fluorescence polarization, human | inhibition, % at 3.39 µM | AID 492972, 2010 | Platelet-activating factor acetylhydrolase IB subunit alpha1 (Homo sapiens), Q15102 | recombinant PAFAH1B3, FP-rhodamine probe | 340,000 tested, 0.28% active;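 active = inhibition above the screen-wide average of all tested compounds plus 3 SD, cut at about 25% in these data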;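 note: 0% = enzyme with DMSO only and 100% = wells lacking PAFAH1B3 protein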
# PAFAH2 inh: PAFAH2 enzyme inhibitors, primary screen, biochemical, fluorescence polarization, human | Platelet-activating factor acetylhydrolase 2, cytoplasmic (Homo sapiens), Q99487 | recombinant PAFAH2, FP-rhodamine activity probe | inhibition, % at 3.39 µM | 340,000 tested, 0.99% active | AID 492956, 2010;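 active = inhibition above the mean over all tested compounds plus 3 SD, cut at about 30% in these data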;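 note: inhibitors block probe labeling of enzyme so polarization drops; 0% = enzyme with DMSO and 100% = wells lacking PAFAH2 protein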
# * hit, by the source's call; ? = inconclusive; nt = not tested or not shown.
SMILES,PAFAH1B2 FP inh,pPAFAH inh,M18AAP inhibitor,DSG3 Ab inh,PAFAH1B3 FP inh,PAFAH2 inh
C/C(=N/NC(=O)CSc1nc2ccccc2s1)c1ccncc1,5,0,0,nt,4,5
O=C1NC2(CCCCC2)C(=O)N1Cc1cccc(C(F)(F)F)c1,1,-6,-2,106,7,-1
NC(=O)C1(N2CCCCC2)CCN(CC(=O)Nc2ccc(Oc3ccccc3)cc2)CC1,2,28*,3,98,-8,6
CCOCCn1c(C)c(C(=O)OCC)c2cc(O)c3ccccc3c21,0,12,nt,90,12,1
O=C(NCCc1ccco1)c1cc(COc2cccc(C(F)(F)F)c2)on1,4,10,-12,nt,7,-3
S=C1NCN(C2CCCCC2)CN1c1ccccc1,7,8,-6,115,5,1
O=C(COC(=O)c1ccccn1)NCc1ccc(Cl)cc1Cl,-4,4,nt,107,0,-1
CCOc1ccc(CCNC(=O)COC(=O)COc2ccc(Cl)cc2)cc1OCC,4,26*,nt,104,7,-4
c1ccc2ncccc2c1,5,-3,nt,77*,11,7
Cc1cc(C)c(S(=O)(=O)Nc2ccc(N(C)C)cc2)c(C)c1-n1cnnn1,4,-1,17,95,8,-2
COc1ccc(CN(C)C(=O)C2CSC3(C)CCC(=O)N23)c(OC)c1 (stereo unspecified),nt,nt,nt,98,nt,nt
O=C(Cn1nnc(-c2ccc(N3CCOCC3)cc2)n1)N1CCOCC1,nt,3,1,nt,nt,nt
N#C/C(=C\c1ccc(O)c([N+](=O)[O-])c1)c1nc2ccccc2s1,30*,nt,7,96,31*,44*
CCN(CC(=O)Nc1ccc(NC(C)=O)cc1)C(=O)c1ccc(N(C)S(=O)(=O)c2ccc(C)cc2)cc1,2,nt,nt,108,4,-5
Cc1cc(SCC2=NNC(=O)C2)c(Cl)cc1Cl,4,28*,-10,96,10,-7
CC(Oc1ccccc1)C(=O)OCC(=O)NC(=O)NC1CCCCC1 (stereo unspecified),2,6,nt,99,-4,2
CCCCN1C=C(C(=O)OC)C(c2ccccc2C(F)(F)F)C(C(=O)OC)=C1,7,4,1,-28*,4,0
CN(c1ccccc1)S(=O)(=O)c1cccc(NC(=O)C2=NNC(=O)CC2)c1,-1,3,nt,5.4*,7,3
CC(=O)Nc1cccc(C(=O)OCC(=O)NC(=O)NC2CCCC2)c1,nt,nt,nt,103,nt,nt
CCOC(=O)C/C(C)=N\Nc1nc(-c2ccccc2)cs1,1,26*,13,92,4,3
COc1cc(NC(C)CCCNC(C)C)c2ncccc2c1OC (stereo unspecified),4,nt,nt,95,18,-2
O=C(NCCc1ccccc1)c1nc(CS(=O)(=O)c2ccc(Cl)cc2)no1,23,9,0,nt,4,5
COCCCNC(=O)C(=O)NC1CCCCC1C (stereo unspecified),4,26*,-2,101,13,6
Cc1cccc2cc(CN(C(=O)c3cccc([N+](=O)[O-])c3)C(C)C)c(=O)[nH]c12,5,0,-5,59*,-10,-4
COC(=O)Cc1csc(Nc2ccc(F)c(Cl)c2)n1,2,25*,3,111,11,5
SMILES,PAFAH1B2 FP inh,pPAFAH inh,M18AAP inhibitor,DSG3 Ab inh,PAFAH1B3 FP inh,PAFAH2 inh
Cc1cc(C)c(NC(=O)COC(=O)C2=COCCO2)c(C)c1,nt,nt,nt,100,nt,nt
O=C(CSc1nc2nc(-c3cccs3)cc(C(F)(F)F)c2c(=O)[nH]1)NCc1ccco1,5,2,28*,102,-4,18
Cc1ccc(NC(=O)C2CCN(S(=O)(=O)c3ccc4c(c3)NC(=O)CO4)CC2)cc1,5,0,4,100,0,-2
COC(=O)CSc1nc(N)c2c3c(sc2n1)CCCC3,3,2,28*,100,-1,-5
CCOc1ccc(NC(=O)CN(c2ccc(OC)c(OC)c2)S(=O)(=O)c2ccc(C)cc2)cc1,-2,4,5,119,1,5
COC(=O)CCCC1=CC2=CC(=O)C(C)(OC(=O)c3ccc(Cl)nc3)C(=O)C2=CO1 (stereo unspecified),nt,36*,nt,nt,nt,nt
Cn1cnnc1Sc1ccc(C(=O)OCC(=O)NCC(F)(F)F)cc1[N+](=O)[O-],1,6,3,103,5,19
CC(c1ccccc1)N1C(=O)c2cccnc2C1=O (stereo unspecified),8,1,-4,101,3,-1
COc1ccccc1C1C2=C(CC(C)(C)CC2=O)Nc2nnnn21 (stereo unspecified),-4,-1,3,96,7,3
Cc1cc(S(=O)(=O)NCC(C)C)ccc1OCC(=O)NCC1CCCO1 (stereo unspecified),1,6,-5,93,5,5
COc1ccc(-c2cc(-c3c(O)c(OC)c4occc4c3OC)[nH]n2)cc1OC,4,34*,-8,127,10,17
O=C(Nc1ccc(S(=O)(=O)Nc2nccs2)cc1)c1nn(-c2ccc(F)cc2)ccc1=O,1,26*,2,93,7,24
CC(=O)Nc1ccc(-c2nc3ccccc3c(=O)o2)cc1,0,-6,7,95,5,-5
COc1ccc(Nc2nc(C)cc(C)c2C#N)cc1OC,1,-4,2,12*,-1,-7
CC1(C)CC2(CC(c3ccc(F)cc3)c3ccc(O)cc3O2)NC(=S)N1 (stereo unspecified),12,1,12,89,-1,1
COCCCNC(=S)NNC(=O)Cn1nc(C)c(Br)c1C,1,-6,30*,101,5,0
COc1ccc(Cl)cc1CNC[C@H]1O[C@@H](n2ccc(N)nc2=O)[C@H](O)[C@@H]1O,nt,nt,nt,108,nt,nt
COc1cc(NC(=O)CSc2nc3[nH]c(=O)cc(O)c3s2)cc(OC)c1OC,0,14,nt,100,-2,6
N#Cc1cccc(NC(=O)CSc2ccc3c4c(cccc24)C(=O)c2ccccc2-3)c1,30*,23,7,180,27*,36*
O=C(c1cnn(-c2nc3ccccc3s2)c1)c1ccccc1O,-5,3,3,8.3*,-8,-7
Cc1ccc(S(=O)(=O)/N=C2\C=C(Nc3cccc(C(=O)O)c3)C(=O)c3ccccc32)cc1,36*,24,6,107,65*,51*
